“And” between values parts separate entries of the source, which are not always exact repeats. Equal entries are not always repeated. Records with an inconclusive call do not appear. A call without a number means that no potency is given here. The source made the active and inactive calls. The call rests on the fitted dose curve; in most records, active means well fitted curve in the direction sought with a large enough effect; inconclusive means small, poorly fitted or top-dose-only effect, or another doubt; inactive means no such curve, though single readings can be large; an effect the other way counts as inactive or inconclusive.
Legend:
[1] = qHTS of pediatric cancer cell lines to identify multiple opportunities for drug repurposing: Primary screen for Rh18 cells (AID 1347102); further: nearly all actives have a fitted effect of over 65% in size
Method in brief: (§1)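 Cells (500-1,000/well) rested 5 h, then received compounds for 48 h; metabolically active cells were measured by CellTiter-Glo luminescence. Final concentrations spanned up to 46 µM (MIPE, 11-point) or 0.59 nM-46 µM (NPC, 8-point) in primary screens, 11-point in follow-ups.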

[2] = qHTS of pediatric cancer cell lines to identify multiple opportunities for drug repurposing: Primary screen for OHS-50 cells (AID 1347103); further: nearly all actives have a fitted effect of over 40% in size
Method in brief: as §1

[3] = qHTS of pediatric cancer cell lines to identify multiple opportunities for drug repurposing: Primary screen for MG 63 (6-TG R) cells (AID 1347105); further: nearly all actives have a fitted effect of over 50% in size
Method in brief: (§2)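 Cells seeded at 500-1,000 cells/well in growth media, rested 5 hours at 37 degrees C, 5% CO2, then dosed; MIPE compounds at 11-point (from 0.78 nM) and NPC at 8-point (from 0.59 nM) final concentrations. Viability by CellTiter-Glo luminescence after 48 hours.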

[4] = qHTS of pediatric cancer cell lines to identify multiple opportunities for drug repurposing: Primary screen for control Hh wild type fibroblast cells (AID 1347106); further: nearly all actives have a fitted effect of over 55% in size
Method in brief: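 Viability after 48 h compound treatment at 37C, 500-1,000 cells/well, read as ATP luminescence with CellTiter-Glo. Primary screens used 11-point (MIPE, 0.78 nM-46 µM) or 8-point (NPC, 0.59 nM-46 µM) final concentrations; follow-up screens used 11-point dilutions.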

[5] = qHTS of pediatric cancer cell lines to identify multiple opportunities for drug repurposing: Primary screen for Rh30 cells (AID 1347107); further: nearly all actives have a fitted effect of over 75% in size
Method in brief: as §1

[6] = qHTS of pediatric cancer cell lines to identify multiple opportunities for drug repurposing: Primary screen for Rh41 cells (AID 1347108); further: nearly all actives have a fitted effect of over 70% in size
Method in brief: as §2

[7] = qHTS of pediatric cancer cell lines to identify multiple opportunities for drug repurposing: Primary screen for RD cells (AID 1347104); further: nearly all actives have a fitted effect of over 55% in size
Method in brief: as §2

[8] = qHTS of pediatric cancer cell lines to identify multiple opportunities for drug repurposing: Confirmatory screen for NB1643 cells (AID 1347109); further: nearly all actives have a fitted effect of over 45% in size
Method in brief: as §1

[9] = qHTS of pediatric cancer cell lines to identify multiple opportunities for drug repurposing: Confirmatory screen for SK-N-MC cells (AID 1347111);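 further: cells exposed to compound for 48 h before the readout; nearly all actives have a fitted effect of over 70% in size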
Method in brief: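 Seed 500-1,000 cells/well; rest 5 h at 37 degrees C. Pin-transfer compounds, 11-point titration. Incubate 48 h. Add CellTiter-Glo, 15 min RT, read luminescence.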
Potency means the concentration at half of the fitted maximal effect.

Structure (SMILES)	Potency [1]	Potency [2]	Potency [3]	Potency [4]	Potency [5]	Potency [6]	Potency [7]	Potency [8]	Potency [9]
COc1c(N2CCNC(C)C2)c(F)cc2c(=O)c(C(=O)O)cn(C3CC3)c12 (stereo not given)	inactive	inactive	inactive	inactive	inactive	inactive			
CCOC(=O)c1ccc(OC(=O)CCCCCN=C(N)N)cc1	inactive	inactive	inactive		inactive	inactive	inactive		
CCn1cc(C(=O)O)c(=O)c2cc(F)c(N3CCNCC3)nc21	inactive	inactive	inactive		inactive	inactive			
COc1cc([C@@H]2c3cc4c(cc3[C@H](O)[C@H]3COC(=O)[C@H]23)OCO4)cc(OC)c1OC	inactive	30.9 nM (active) and 1 nM (active)	inactive		inactive	inactive		32.9 nM (active)	32.9 nM (active)
CC1(C)[C@H](C(=O)O)N2C(=O)C[C@H]2S1(=O)=O	inactive	inactive	inactive		inactive	inactive			
CCN1CCCC1CNC(=O)c1cc(S(N)(=O)=O)ccc1OC (stereo not given)	inactive	inactive	inactive		inactive	inactive			
CC1CC2C3CCC4=CC(=O)C=C[C@]4(C)[C@@]3(F)[C@@H](O)C[C@]2(C)[C@@]1(O)C(=O)CO (stereo not given in full)	inactive	inactive	inactive	inactive					inactive
CCN(C)C(=O)Oc1cccc([C@H](C)N(C)C)c1	inactive	inactive	inactive	inactive	inactive	inactive			
CC(C)(C#N)c1cc(Cn2cncn2)cc(C(C)(C)C#N)c1	inactive	inactive	inactive	inactive	inactive	inactive		inactive	inactive
COCCCOc1cc(C[C@@H](C[C@H](N)[C@@H](O)C[C@H](C(=O)NCC(C)(C)C(N)=O)C(C)C)C(C)C)ccc1OC	inactive	inactive	inactive	inactive	inactive	inactive			
NC1(c2ccc(-c3nc4ccn5c(=O)[nH]nc5c4cc3-c3ccccc3)cc2)CCC1	16.8 µM (active)	344 nM (active) and 692 nM (active)	7.43 µM (active) and 13.3 µM (active)		18.7 µM (active)	11.8 µM (active)	16.6 µM (active) and 13.3 µM (active)		
CC(C)C[C@H](NC(=O)[C@H](CCc1ccccc1)NC(=O)CN1CCOCC1)C(=O)N[C@@H](Cc1ccccc1)C(=O)N[C@@H](CC(C)C)C(=O)[C@@]1(C)CO1	106 nM (active) and 264 nM (active)	61.7 nM (active) and 109 nM (active)	42.2 nM (active) and 59 nM (active)	335 nM (active) and 264 nM (active)	59.6 nM (active) and 296 nM (active)	23.7 nM (active) and 46.9 nM (active)			8.3 nM (active)
O=c1cc(O)c(Cl)c[nH]1	inactive	inactive	inactive	inactive	inactive				
C[C@@H]1CN(c2c(F)c(N)c3c(=O)c(C(=O)O)cn(C4CC4)c3c2F)C[C@H](C)N1	inactive	inactive	inactive	inactive	inactive	inactive			
CN1CCCC(n2nc(Cc3ccc(Cl)cc3)c3ccccc3c2=O)CC1 (stereo not given)	1.48 µM (active)	27.6 µM (active) and 968 nM (active)			inactive	inactive	5.9 µM (active)		23300 nM (active)
Nc1nc(=S)c2[nH]cnc2[nH]1	13.3 µM (active)	872 nM (active) and 1.72 µM (active)	inactive	inactive				5.85 µM (active) and 4.14 µM (active)	11.7 µM (active) and 7.37 µM (active)
CN(C)c1ccc(C(=C2C=CC(=[N+](C)C)C=C2)c2ccc(N(C)C)cc2)cc1	750 nM (active) and 332 nM (active)	978 nM (active) and 217 nM (active)	2.66 µM (active) and 1.48 µM (active)	8.41 µM (active) and 2.64 µM (active)	11.9 µM (active) and 5.9 µM (active)	6.68 µM (active) and 1.66 µM (active)		1170 nM (active)	737 nM (active)
O=C(O)C1CCCN(CCC=C(c2ccccc2)c2ccccc2)C1 (stereo not given)	inactive	inactive	inactive		inactive				
Cn1c(=O)c2c(ncn2CC(O)CO)n(C)c1=O (stereo not given)	inactive	inactive	inactive	inactive	inactive	inactive			
O=C(N[C@H](CO)[C@H](O)c1ccc([N+](=O)[O-])cc1)C(Cl)Cl	inactive	inactive	inactive		inactive	inactive			
Cc1onc(-c2ccccc2Cl)c1C(=O)N[C@@H]1C(=O)N2[C@@H]1SC(C)(C)[C@@H]2C(=O)O	inactive	inactive	inactive		inactive	inactive			
Nc1[nH]c(=O)ncc1F	inactive	inactive	inactive	inactive	inactive	inactive		inactive	inactive
NNC(=O)c1ccncc1	inactive	inactive	inactive		inactive	inactive	inactive		
CNS(=O)(=O)Cc1ccc2[nH]cc(CCN(C)C)c2c1	inactive	inactive	inactive		inactive	inactive			
COc1ncnc(NS(=O)(=O)c2ccc(N)cc2)c1OC	inactive	inactive	inactive	inactive	inactive	inactive			
CN(C)CCc1c[nH]c2ccc(CS(=O)(=O)N3CCCC3)cc12	inactive	inactive	inactive		inactive	inactive	inactive		
CN(Cc1cc(Br)cc(Br)c1N)C1CCCCC1	inactive		inactive	inactive	inactive	inactive			
CCC(=O)O[C@]1(C(=O)CCl)[C@@H](C)C[C@H]2[C@@H]3CCC4=CC(=O)C=C[C@]4(C)[C@@]3(F)[C@@H](O)C[C@@]21C	inactive		inactive		inactive	inactive		inactive	inactive

Reference: PubChem BioAssay (NCATS)
